Source: PubChem
Compounds with a hit are over-represented: about 2.9% of the library has one in this group of screens.
IP6K1 inhibitor: IP6K1 kinase inhibition | IP6K1 kinase, ADP-Glo luminescence, 2 h; stronger effect = lower value | actives 0.81% (n = 140,000) | Q92551 | activity change, % (series mostly up to about 58 µM); in the data active = activity change below about -25%
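ADP-Glo luminescence measures ADP made by human IP6K1 during a 2 h RT reaction with ATP/IP6 (mix at 1.3 mM/130 uM); top library doses 57.5 and 19.1 uM final.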
KDM5B inh: blocks human KDM5B histone demethylase activity | AID 1347165 | actives 2.6% (n = 220,000) | KDM5B demethylase, FDH-coupled NADH fluorescence (FDH is formaldehyde dehydrogenase) | Q9UGL1 | Potency, µM (highest dose often 57.7 µM), actives largely listed as inhibitors; note: nearly all actives have a fitted effect of over 70% in size
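Inhibition is measured as reduced NADH fluorescence generation from FDH coupling to formaldehyde release. Truncated KDM5BΔAP at 200 nM final acts on H3K4me3 peptide (12.5 µM in substrate mix) in pH 7.5 HEPES buffer with Tween-20, 30 min, room temperature.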
SNCA expr inhib: SNCA gene expression inhibition; HEK-293 SNCA-luciferase knock-in, luminescence, 24 h; Potency, µM (top dose mostly 57.2 µM), hits mostly inhibitors; actives 0.17% (n = 140,000); note: nearly all actives have a fitted effect of over 45% in size
SNCA viab count: reduces viability of HEK-293 SNCA reporter cells; actives 0.12% (n = 150,000); HEK-293-SNCA-luc viability, GF-AFC fluorescence, 24 h; AID 1671193; Potency, µM (highest dose often 57.1 µM), usual class: cytotoxic; note: nearly all actives have a fitted effect of over 30% in size
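Cytotoxicity counterscreen: after 24 h compound treatment of genome-edited SNCA-luciferase HEK-293 cells, live-cell protease substrate GF-AFC read by fluorescence after 30 min; activity scaled between DMSO (0%) and medium-only (-100%), curves Hill-fitted.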
Of the large screens only hits and unclear results are named; the others gave an inactive call; ! = not active in a repeat. Unless noted, calls come from the whole dose curve; as a rule, active = well fitted curve in the direction sought with a large enough effect; inconclusive = small, poorly fitted or top-dose-only effect, or another doubt; inactive = no such curve, though single readings can be large; an effect the other way counts as inactive or inconclusive.

CN1CCCC2(C1)CN(Cc1cccnc1)c1ccc(C(=O)NCc3cccs3)cc12 (centres undefined)	none
Cc1ccc2nc(CN3CCCC(CO)(CC4CC4)C3)cn2c1 (centres undefined)	KDM5B inh 22µM
O=C(NC1CCN(c2cc(-c3cccs3)[nH]n2)C1)c1ccccc1Cl (centres undefined)	KDM5B inh 14µM, SNCA expr inhib inconclusive, SNCA viab count inconclusive
Cc1ccccc1-c1cnc2[nH]cc(CC(=O)Nc3cccnc3)c2c1	KDM5B inh inconclusive, SNCA viab count inconclusive
Cc1cn2nc(C(=O)N3CCN(c4ccccc4)CC3)cc2c(N(C)Cc2ccccc2)n1	KDM5B inh 25µM
Cc1nc(CN2CC3(CCN(C)C3)c3cc(C(=O)Nc4ccc(F)cc4)ccc32)cs1 (centres undefined)	KDM5B inh 25µM
Cc1noc(-c2ccn3c(CNC(=O)Cc4ccccc4Cl)nnc3c2)n1	KDM5B inh 25µM
Cc1ccc(C(=O)NC2CCc3nnc(C4CC4)n3CC2)c(=O)[nH]1 (centres undefined)	KDM5B inh 31.6µM
CCOC(=O)/C(C#N)=C/c1cc(Cl)ccc1OCc1ccc(Cl)cc1Cl	none (no result: IP6K1 inhibitor, SNCA expr inhib, SNCA viab count)
CCC(C)NC(=O)Cn1nc(C)c2sc(-c3ccccc3)nc2c1=O (centres undefined)	KDM5B inh 8.9µM
CN(Cc1ccccc1)C(=O)c1cc(-c2cccnc2)nc2ccccc12	none (no result: IP6K1 inhibitor, SNCA expr inhib, SNCA viab count)
O=C(C1CCN(c2nc3ncccc3o2)CC1)N1CCOCC1	none (no result: KDM5B inh)
O=C(Cc1csc(-c2ccccc2Cl)n1)Nc1nc2c(s1)CCCCC2	none (no result: IP6K1 inhibitor, SNCA expr inhib, SNCA viab count)
O=C(Nc1ccc2c(c1)CCC2)N1CCc2c(nc3cc(-c4ccccc4)[nH]n3c2=O)C1	KDM5B inh 11µM
CC1=C[C@@H](CNC(=O)c2ccccn2)[C@H](C(C)C)C[C@H]1CC(=O)N1CCCC1	SNCA expr inhib inconclusive, SNCA viab count inconclusive
Cc1nccc(N2CCC(Oc3cnc4c(ccn4CCN[S+](C)(=O)[O-])c3)CC2)n1	KDM5B inh inconclusive, SNCA expr inhib inconclusive
CSc1ccc(-c2cccc(C(=O)NCCN[S+](=O)([O-])c3ccc(C)cc3)c2)cc1	SNCA expr inhib inconclusive (no result: KDM5B inh)
CN1CCN(CCNC(=O)c2ccc(-c3ccc(N4CCCCCC4)nc3)cc2)CC1	KDM5B inh 22µM
CCN(Cc1ccccc1)C(=O)c1cc2c(N3CCCC3)nc(C)cn2n1	KDM5B inh 25µM
CN(C)C(=O)c1cc2c(s1)CCC(C(=O)N1CCN(c3ccccn3)CC1)C2 (centres undefined)	KDM5B inh 28µM
CC(C)C(=O)NC(C)C(=O)N1CCN(c2ccccn2)CC1 (centres undefined)	KDM5B inh inconclusive
COCc1ccc2c(c1)c(OC(C)(C)C(=O)N1CC(O)C1)nn2CCC(C)C	KDM5B inh 35µM
COc1cc(-c2onc(C)c2C(=O)NCCC(c2ccccc2)c2ccccc2)cc(OC)c1OC	KDM5B inh 28µM
CCCCn1c(CCC(=O)Nc2cccc(C)c2C)nc2c1c(=O)[nH]c(=O)n2CCC	none (no result: IP6K1 inhibitor, SNCA expr inhib, SNCA viab count)
COCC(=O)N[C@@H]1CN(Cc2ccccc2)C[C@H]1CN(C)C	none
Cc1cc(CNC(=O)c2cc(-c3ccncc3)cc3c2OCCN3C)no1	KDM5B inh inconclusive
CC(=O)N1CCOc2ccc(CCC(=O)NC(C)Cn3ccc(C)n3)cc2C1 (centres undefined)	SNCA expr inhib 20µM
COc1ccc(CC(=O)Nc2ccc3ncnc(N4CCCC4)c3c2)c(Cl)c1	KDM5B inh inconclusive
COc1ccc2nc3n(c2c1)[C@@H](CNCC(C)(C)C)COC3	none
O=C(c1ccc(F)cc1)N1CCC2(CC1)CC(N(Cc1ccc(F)cc1)C1CC1)CCO2 (centres undefined)	SNCA expr inhib inconclusive
NC(=O)NO	SNCA expr inhib 1.36µM! (no result: KDM5B inh)
O=C(NCc1ccccc1)c1ccccc1OC1CN(Cc2cccc(F)c2F)C1	SNCA viab count inconclusive (no result: KDM5B inh)
COCCNC(=O)c1ccc2c(c1)N(C)C(CC(=O)NC(C)(C)CO)CO2 (centres undefined)	KDM5B inh 31.6µM
CC(C)(C)C(=O)N1CCN(Cc2ccccc2-c2cccnc2)CC1	none (no result: KDM5B inh)
CC(=O)N1CCN(C(=O)C[C@@H]2C[C@@H](C(C)C)[C@H](CC#N)C=C2C)CC1	none
O=C(Cc1cccs1)Nc1cccc2c1CCCC2	none (no result: IP6K1 inhibitor, SNCA expr inhib, SNCA viab count)
CCCNC(=O)CCc1cc2cc(OC)ccc2[nH]c1=O	KDM5B inh 32µM
COc1ccccc1CNC(=O)c1cc2c(N3CCSCC3)nc(C)cn2n1	KDM5B inh 7.1µM
O=C(COc1ccccc1)NC[C@H]1Cn2c(-c3ccc(Cl)cc3)cnc2CO1	none
O=C(N[C@H]1CCN2C(=O)c3cc(-c4ccc(Cl)cc4)ccc3NC(=O)[C@H]12)C1CCCC1	KDM5B inh 25µM
CN1CCC2(C1)CN(CC1CCOCC1)c1ccc(C(=O)NCCOc3ccccc3)cc12 (centres undefined)	KDM5B inh 22µM
O=C(CCn1ccn2nc3c(c2c1=O)CCCC3)NCc1ccc(F)c(Cl)c1	none
O=C(NCc1ccc(F)cc1)c1nc(-c2cccnc2)c2ccccn12	KDM5B inh 112µM
CC(C)(C)c1ccc(NC(=O)O[C@@H]2CO[C@H]3[C@@H]2OC[C@@H]3Nc2nccc(-c3cccc(F)c3)n2)cc1	KDM5B inh inconclusive
CN1[C@@H](CCC(=O)N2CCN(c3ccccn3)CC2)CNC(=O)[C@@H]2[C@H]1CCN2Cc1ccc(CO)o1	KDM5B inh 32µM
O=C(O)c1ccc(CN2Cc3[nH]cnc3C[C@H]2c2nc(-c3ccc(F)c(Cl)c3)no2)cc1	KDM5B inh 25µM
Cc1cc(CN2CCC3(CC2)CN(c2ncccn2)CC3CO)n(C)n1 (centres undefined)	KDM5B inh 32µM
COc1ccc2nc3n(c2c1)[C@@H](CNCc1ccc(C#N)cc1)COC3	KDM5B inh 28µM
Cc1cccc(CC(=O)NC2CCN(c3cc(-c4cccs4)[nH]n3)C2)c1 (centres undefined)	KDM5B inh inconclusive
CCOc1ccccc1-c1nc(-c2nnn3c2COC(c2ccccc2Cl)C3)no1 (centres undefined)	KDM5B inh 28µM
CN(C)C(=O)c1cc(-c2ccc(S(C)(=O)=O)cc2)c2cnn(C)c2n1	KDM5B inh 79.4µM
O=C(NCCC1=CCCCC1)c1noc(-c2ccc[nH]c2=O)n1	KDM5B inh 32µM, SNCA expr inhib inconclusive
